Results filed as inconclusive are left out. Active and inactive are the calls of the source. Calls come from the whole dose curve; as a rule, active = well fitted cell-killing curve with a large enough effect; inconclusive = small, poorly fitted or top-dose-only effect; inactive = flat fitted curve, though single readings scatter.
test: DAPI mCherry counterscreen qHTS for Zika virus inhibitors; conditions: Vero cells, DAPI nuclear count cytotoxicity, imaging 48-72 h, infected with Zika reporter virus, MOI 1; series mostly up to 32.6 µM; activity change, negative = cell loss: at the top concentration; note: nearly all actives have a fitted effect of over 55% in size
Method in brief: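 Vero cells (5,000/well), plated overnight, given compounds then recombinant ZIKV-mCherry at MOI 1 for 48-72 hrs at 37 degrees C; PFA-fixed, Hoechst-stained and imaged; nuclei counted and mCherry-positive cells scored as percent infection.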
% is set by controls: 0 for no effect and ±100 for the full control effect; potency is the fitted concentration of half-maximal effect.

Q: Which “activity change, negative = cell loss” value does the source give for Cc1oc2c(cc(NS(=O)(=O)c3ccc(Br)cc3)c3ccccc32)c1C(=O)OCc1ccccc1 here?
A: -18.7% (inactive)

Q: With CN(C)[C@@H]1C(=O)C(C(=O)NCN2CCCC2)=C(O)[C@@]2(O)C(=O)C3=C(O)c4c(O)cccc4[C@@](C)(O)C3C[C@@H]12 (stereo partly drawn) as the compound, how does the “activity change, negative = cell loss” value read?
A: -14.8% (inactive)

Q: With COc1cnc(-c2ccc(Cn3c(CC(C)(C)C(=O)O)c(SC(C)(C)C)c4cc(OC[C@@H]5Cc6ccccc6N5C(C)=O)ccc43)cc2)nc1 as the compound, how does the Potency read?
A: 15.8 µM (active)

Reference: PubChem BioAssay AID1347156 (National Center for Advancing Translational Sciences (NCATS), 2019)
